Drawing on PubChem BioAssay (NCI), this text covers growth inhibition for 39 compounds.

This is part of a sample that, as a whole, favours compounds with a hit. Of some 79,000 tested, about 15% had one in any assay. A number with no mark means an inactive call. Active and inactive are the calls of the source. Cut-off read from the data, not from the text of the source: active = growth inhibition above about 70%; inactive = the rest.

The first experiment is described as follows: NCI Yeast Anticancer Drug Screen. Data for the mec2-1 strain (AID 157). Particulars: S. cerevisiae mec2-1 strain, at 50.0 µM (retest, dose inferred, filed as 5.0), stronger effect = higher value. In outline: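 Vehicle-treated cultures served as reference for growth inhibition of compound-exposed mec2-1 yeast.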
In the case of `Cc1cccc(NC(=O)CCc2ccc(Cl)cc2)n1`, the growth inhibition is -6%.
Same read-out and setting: under `O=C(NNc1nc(-c2ccccc2)cs1)C(F)(F)F` stands 98% (active); under `COc1ccc(C(=O)C(c2ccc(OC)cc2)C2(O)C(=O)Nc3c(Cl)cc(Cl)cc32)cc1` (stereo not drawn), -20%; under `CC(=O)NNc1nc(C)c(C(=O)NNC(=O)C(=O)Nc2ccc(Cl)c([N+](=O)[O-])c2)s1`, 19%.
Still for that read-out and setting: under `COc1ccc(Cc2cncc3c(O)c(OC)ccc23)cc1O` stands 50%; under `Nc1ccccc1N=Nc1c(S(=O)(=O)O)cc2cc(S(=O)(=O)O)cc(O)c2c1O`, 5%; under `CCN(CC)c1c(C(=O)/C=C/c2ccc(OC)cc2)c(-c2ccccc2)nn(C)c1=O`, 8%.
Same read-out and setting: with `O=C(O)/C=C/c1ccc(Cl)c(Cl)c1` the figure was 55%; with `CCC12C=CCN3CC[C@@]4(c5cc([C@@]6(C(=O)OC)C[C@@H]7CN(CCc8c6[nH]c6ccccc86)C[C@](O)(CC)C7)c(OC)cc5N(C)[C@H]4[C@@](O)(C(=O)OC)[C@@H]1OC(=O)CCCCCCCCCCCN1C(=O)C=CC1=O)[C@H]32` (stereo partly drawn), 99% (active); with `Cc1cc(C)c(Cc2cc(C(C)(C)C)cc(C)c2O)cc1Cc1cc(C(C)(C)C)cc(C)c1O`, 24%.
Turning to `COC(=O)C(=O)/C=C(/O)c1ccc(OC)cc1`, the growth inhibition is -9%.
Turning to `Oc1ccc2c(c1)OCC1c3ccccc3OC21` (stereo not drawn), the growth inhibition was 78% (active).
Same read-out and setting: under `Cc1cc(N2C(=O)CCSC2=S)c([N+](=O)[O-])cc1C` stands 99% (active); under `CCCCCCC(C)S(=O)(=O)c1ccc(C)cc1` (stereo not drawn), 83% (active).
Same read-out and setting: with `S=c1sc2c(s1)SCCOCCOCCOCCS2` the figure was 7%; with `N#Cc1cn(-c2c3ccccc3nc3ccccc23)c(=O)[nH]c1=O`, 52%; with `O=C1C=C(c2ccccc2)O/C1=C\C(=O)c1ccc(Cl)cc1`, 43%.
Take `O=c1[nH]c2cc(Cl)ccc2nc1/C=C(\O)c1ccc(N2CCN(c3ccc(/C(O)=C/c4nc5ccc(Cl)cc5[nH]c4=O)cc3)CC2)cc1`: the growth inhibition is 19%.
On the same count and under the same terms, with `O=C1Oc2ccccc2C(=O)/C1=C/N1C(=O)/C(=C/c2ccccc2)NC1=S` the figure was 27%.
As for `CN(C)/C=C(\C(=O)c1ccccc1)n1nc(-c2ccccc2)cc1-c1ccccc1`, the growth inhibition is 20%.
With `O=C1C(=O)c2ccccc2C(O)=C1Sc1ccccc1`, the growth inhibition is 89% (active).
For `O=C(c1c(F)c(F)c(F)c(F)c1F)n1c(=S)n(C(=O)c2c(F)c(F)c(F)c(F)c2F)c2ccccc21`, the growth inhibition is 90% (active).
Same read-out and setting: under `CCCCNCCC1(c2ccccc2)C(=O)Oc2ccccc21` (stereo not drawn) stands 18%; under `COc1cc(/C=C/c2cc[n+](C)cc2)ccc1O`, 7%.
In the case of `c1ccc(-c2ccc(-c3ccc(C4=NCCN4)cc3)o2)cc1`, the growth inhibition was 79% (active).
Same read-out and setting: under `CCCCCCCCCCCCCCNC(=O)C[N+](C)(C)Cc1ccccc1` stands 100% (active); under `NC(CSSCC(N)C(=O)Nc1ccc2ccccc2c1)C(=O)Nc1ccc2ccccc2c1` (stereo not drawn), 100% (active); under `O=C(OCc1ccccc1)C(O)c1ccccc1` (stereo not drawn), 6%.
On the same count and under the same terms, with `CC(=O)CC1(O)C(=O)Nc2ccc(Br)cc21` (stereo not drawn) the figure was -3%; with `S=C(S)NCCN1CCNCC1`, -10%; with `CCCCCCCC(=O)N1CCCCC1CC` (stereo not drawn), -30%.
Still for that read-out and setting: with `O=C1CCCC1C(=O)OC1CCCC1` (stereo not drawn) the figure was 4%; with `CCN1CCC(O)(/C=C/c2cccc(C)c2)C(C(=O)/C=C/c2cccc(C)c2)C1` (stereo not drawn), 98% (active).
Regarding `O=C(SCCCc1ccccc1)c1cc([N+](=O)[O-])cc([N+](=O)[O-])c1`, the growth inhibition was 98% (active).
On the same count and under the same terms, under `O=C1C(=O)C2CC3(CC1N2Cc1ccccc1)OCCO3` stands 79% (active); under `CNc1cc(SC)nc(N)n1`, -3%; under `Clc1ccc(Cl)c(SCCCN2CCNCC2)c1`, 32%.
Still for that read-out and setting: with `CC(C)C(Cl)CC/C(CBr)=C(\Cl)CCl` (stereo not drawn) the figure was 92% (active).
Same read-out and setting: under `O=C(O)CNc1ccc2c(c1)Cc1cc(Br)ccc1-2` stands 87% (active).

Still in this experiment, the particulars now being: S. cerevisiae mec2-1 strain, at 50.0 µM, stronger effect = higher value.
With `Cc1cccc(NC(=O)CCc2ccc(Cl)cc2)n1`, the growth inhibition is 2.55%.
On the same count and under the same terms, under `O=C(NNc1nc(-c2ccccc2)cs1)C(F)(F)F` stands 89.7% (active); under `COc1ccc(C(=O)C(c2ccc(OC)cc2)C2(O)C(=O)Nc3c(Cl)cc(Cl)cc32)cc1` (stereo not drawn), 92.3% (active).
Still for that read-out and setting: under `CC(=O)NNc1nc(C)c(C(=O)NNC(=O)C(=O)Nc2ccc(Cl)c([N+](=O)[O-])c2)s1` stands 20.9%; under `COc1ccc(Cc2cncc3c(O)c(OC)ccc23)cc1O`, 69.2%.
The same measure, in the same setting: under `Nc1ccccc1N=Nc1c(S(=O)(=O)O)cc2cc(S(=O)(=O)O)cc(O)c2c1O` stands -10.9%; under `CCN(CC)c1c(C(=O)/C=C/c2ccc(OC)cc2)c(-c2ccccc2)nn(C)c1=O`, 72.5% (active); under `O=C(O)/C=C/c1ccc(Cl)c(Cl)c1`, 64.3%.
Turning to `CCC12C=CCN3CC[C@@]4(c5cc([C@@]6(C(=O)OC)C[C@@H]7CN(CCc8c6[nH]c6ccccc86)C[C@](O)(CC)C7)c(OC)cc5N(C)[C@H]4[C@@](O)(C(=O)OC)[C@@H]1OC(=O)CCCCCCCCCCCN1C(=O)C=CC1=O)[C@H]32` (stereo partly drawn), the growth inhibition is 92.4% (active).
`Cc1cc(C)c(Cc2cc(C(C)(C)C)cc(C)c2O)cc1Cc1cc(C(C)(C)C)cc(C)c1O`: the growth inhibition was 49.4%.
As to `COC(=O)C(=O)/C=C(/O)c1ccc(OC)cc1`, the growth inhibition was -28.3%.
Same read-out and setting: with `Oc1ccc2c(c1)OCC1c3ccccc3OC21` (stereo not drawn) the figure was 64.3%.
In the case of `Cc1cc(N2C(=O)CCSC2=S)c([N+](=O)[O-])cc1C`, the growth inhibition is 99.6% (active).
The same measure, in the same setting: under `CCCCCCC(C)S(=O)(=O)c1ccc(C)cc1` (stereo not drawn) stands 84.7% (active); under `S=c1sc2c(s1)SCCOCCOCCOCCS2`, 0.95%.
In the case of `N#Cc1cn(-c2c3ccccc3nc3ccccc23)c(=O)[nH]c1=O`, the growth inhibition is 39.9%.
The same measure, in the same setting: with `O=C1C=C(c2ccccc2)O/C1=C\C(=O)c1ccc(Cl)cc1` the figure was 90.9% (active); with `O=c1[nH]c2cc(Cl)ccc2nc1/C=C(\O)c1ccc(N2CCN(c3ccc(/C(O)=C/c4nc5ccc(Cl)cc5[nH]c4=O)cc3)CC2)cc1`, 96.3% (active); with `O=C1Oc2ccccc2C(=O)/C1=C/N1C(=O)/C(=C/c2ccccc2)NC1=S`, 43.3%.
On to `CN(C)/C=C(\C(=O)c1ccccc1)n1nc(-c2ccccc2)cc1-c1ccccc1`, for which the growth inhibition is 73.7% (active).
Take `O=C1C(=O)c2ccccc2C(O)=C1Sc1ccccc1`: the growth inhibition was 92.4% (active).
Same read-out and setting: under `O=C(c1c(F)c(F)c(F)c(F)c1F)n1c(=S)n(C(=O)c2c(F)c(F)c(F)c(F)c2F)c2ccccc21` stands 71.4% (active); under `CCCCNCCC1(c2ccccc2)C(=O)Oc2ccccc21` (stereo not drawn), 57.5%.
On the same count and under the same terms, with `COc1cc(/C=C/c2cc[n+](C)cc2)ccc1O` the figure was 31.7%.
For the compound `c1ccc(-c2ccc(-c3ccc(C4=NCCN4)cc3)o2)cc1`, the growth inhibition was 95% (active).
The same measure, in the same setting: under `CCCCCCCCCCCCCCNC(=O)C[N+](C)(C)Cc1ccccc1` stands 99.7% (active); under `NC(CSSCC(N)C(=O)Nc1ccc2ccccc2c1)C(=O)Nc1ccc2ccccc2c1` (stereo not drawn), 91.7% (active).
Still for that read-out and setting: under `O=C(OCc1ccccc1)C(O)c1ccccc1` (stereo not drawn) stands -7.1%.
For the compound `CC(=O)CC1(O)C(=O)Nc2ccc(Br)cc21` (stereo not drawn), the growth inhibition was 6.3%.
Same read-out and setting: with `S=C(S)NCCN1CCNCC1` the figure was -38.1%; with `CCCCCCCC(=O)N1CCCCC1CC` (stereo not drawn), 25.6%; with `O=C1CCCC1C(=O)OC1CCCC1` (stereo not drawn), -15%.
On to `CCN1CCC(O)(/C=C/c2cccc(C)c2)C(C(=O)/C=C/c2cccc(C)c2)C1` (stereo not drawn), for which the growth inhibition is 93% (active).
The same measure, in the same setting: with `O=C(SCCCc1ccccc1)c1cc([N+](=O)[O-])cc([N+](=O)[O-])c1` the figure was 66.3%; with `O=C1C(=O)C2CC3(CC1N2Cc1ccccc1)OCCO3`, 96.5% (active).
Same read-out and setting: under `CNc1cc(SC)nc(N)n1` stands 94.3% (active).
In the case of `Clc1ccc(Cl)c(SCCCN2CCNCC2)c1`, the growth inhibition is 48.2%.
The same measure, in the same setting: under `CC(C)C(Cl)CC/C(CBr)=C(\Cl)CCl` (stereo not drawn) stands 80.8% (active); under `O=C(O)CNc1ccc2c(c1)Cc1cc(Br)ccc1-2`, 96.2% (active).
